Test results published in PubChem BioAssay AID1159580 (chemical genetic matrix, 2015).
Hit rate of the full screen: of about 5,500 compounds, about 2,000 (36%) were called active. About 18% were inconclusive and are not listed. No stated cut-off is given here; in the data, active means normalized growth mostly below about 0.91 (no sharp cut-off); inconclusive means no clear call, values can overlap the other calls; inactive means mostly above about 0.92. The list shows a part of the results.

Test: chemical genetic growth profiling, strain panel (AID 1159580);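 further: tested at 20 µM; growth read once vehicle control cultures reached saturation at 30 °C; 1 = growth at the plate median or of vehicle wells; lower values mean less growth of the strain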
Conditions: S. cerevisiae deletion strains, growth OD

Measured: normalized growth

COc1cccc2c1CCC1=CC(=O)CC[C@@]12C
inactive: locus YAL013W, strain DEP1, hits give low values 0.996 | locus YAL021C, strain ccr4, hits give low values 1.02 | locus YAL026C, strain drs2, hits give low values 1.01 | locus YAL030W, strain snc1, hits give low values 0.986 | locus YBL061C, strain skt5, hits give low values 0.989 | locus YBR009C, strain hhf1, hits give low values 0.992 | locus YBR021W, strain FUR4, hits give low values 0.966 | locus YBR023C, strain chs3, hits give low values 1.01 | locus YBR171W, strain sec66, hits give low values 0.987 | locus YBR229C, strain ROT2, hits give low values 1 | locus YBR231C, strain swc5, hits give low values 1.02 | locus YBR279W, strain paf1, hits give low values 1 | locus YCL011C, strain gbp2, hits give low values 0.997 | locus YCL016C, strain dcc1, hits give low values 0.999 | locus YCL029C, strain bik1, hits give low values 0.985 | locus YCL069W, strain vba3, hits give low values 0.993 | locus YCR088W, strain abp1, hits give low values 0.994 | locus YDL005C, strain med2, hits give low values 1.02 | locus YDL035C, strain GPR1, hits give low values 0.976 | locus YDL040C, strain nat1, hits give low values 1 | locus YDL074C, strain BRE1, hits give low values 0.944 | locus YDL101C, strain DUN1, hits give low values 1.01 | locus YDL134C, strain PPH21, hits give low values 0.995 | locus YDL185W, strain tfp1, hits give low values 1 | locus YDL192W, strain arf1, hits give low values 0.993 | locus YDR001C, strain nth1, hits give low values 1 | locus YDR069C, strain doa4, hits give low values 0.987 | locus YDR101C, strain arx1, hits give low values 0.981 | locus YDR137W, strain rgp1, hits give low values 1.07 | locus YDR150W, strain NUM1, hits give low values 1 | locus YDR159W, strain sac3, hits give low values 0.997 | locus YDR162C, strain NBP2, hits give low values 0.966 | locus YDR195W, strain ref2 1.04 | locus YDR297W, strain sur2, hits give low values 0.995 | locus YDR318W, strain mcm21, hits give low values 0.973 | locus YDR334W, strain swr1, hits give low values 1.02 | locus YDR335W, strain msn5, hits give low values 1.01 | locus YDR388W, hits give low values 0.989 | locus YDR392W, strain spt3, hits give low values 0.984 | locus YDR502C, strain sam2, hits give low values 0.961 | locus YEL003W, strain gim4, hits give low values 1 | locus YEL037C, strain rad23, hits give low values 0.993 | locus YEL061C, strain CIN8 (second series), hits give low values 1.01 | locus YEL061C, strain CIN8, hits give low values 1 | locus YER015W, strain faa2, hits give low values 1.01 | locus YER016W, strain bim1, hits give low values 1 | locus YER110C, hits give low values 0.983 | locus YER111C, strain swi4, hits give low values 1 | locus YER155C, strain BEM2 (second series), hits give low values 0.989 | locus YER155C, strain BEM2, hits give low values 1 | locus YER167W, strain BCK2, hits give low values 0.996 | locus YFR010W, strain ubp6, hits give low values 1.01 | locus YGL078C, strain dbp3, hits give low values 0.998 | locus YGL086W, strain mad1, hits give low values 0.987 | locus YGL167C, strain pmr1, hits give low values 1 | locus YGL173C, strain kem1, hits give low values 0.993 | locus YGL227W, strain vid30, hits give low values 1.01 | locus YGL240W, strain doc1, hits give low values 0.995 | locus YGL248W, strain PDE1, hits give low values 0.996 | locus YGL253W, strain hxk2, hits give low values 1.02 | locus YGR078C, strain PAC10, hits give low values 0.983 | locus YGR135W, strain pre9, hits give low values 0.939 | locus YGR229C, strain SMI1, hits give low values 0.98 | locus YGR252W, strain gcn5, hits give low values 0.814 | locus YHR013C, strain ard1, hits give low values 0.967 | locus YHR027C, strain rpn1, hits give low values 1.01 | locus YHR030C, strain SLT2, hits give low values 0.994 | locus YHR079C, strain IRE1 (second series), hits give low values 0.973 | locus YHR094C, strain hxt1, hits give low values 0.998 | locus YHR129C, strain ARP1, hits give low values 0.995 | locus YHR142W, strain chs7, hits give low values 0.975 | locus YHR200W, strain rpn10, hits give low values 0.989 | locus YIL066C, strain RNR3, hits give low values 0.955 | locus YIL073C, strain SPO22, hits give low values 0.949 | locus YIL125W, strain kgd1, hits give low values 0.992 | locus YIR030C, strain dcg1, hits give low values 0.983 | locus YJL092W, strain hpr5, hits give low values 1.02 | locus YJL095W, strain BCK1 (second series), hits give low values 1 | locus YJL095W, strain BCK1, hits give low values 0.972 | locus YJL115W, strain asf1, hits give low values 1.01 | locus YJL129C, strain trk1, hits give low values 0.973 | locus YJL134W, strain LCB3, hits give low values 1.01 | locus YJL154C, strain vps35, hits give low values 1 | locus YJL164C, strain tpk1, hits give low values 0.996 | locus YJL166W, strain qcr8, hits give low values 0.987 | locus YJL168C, strain set2, hits give low values 0.984 | locus YJL187C, strain SWE1 (second series), hits give low values 0.989 | locus YJR043C, strain POL32, hits give low values 0.97
